The term inhibition denotes the share of the control response that was lost under treatment.

Active and inactive are the calls of the source.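 Rule for the calls: active = inhibition of 60% or more at 11 µM; inconclusive = inhibition from 30% up to under 60% at 11 µM; inactive = inhibition below 30% at 11 µM.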

Sequence of Ubiquitin carboxyl-terminal hydrolase 1 (Homo sapiens) + WD repeat-containing protein 48 (Homo sapiens) (O94782 whole entry, looked up): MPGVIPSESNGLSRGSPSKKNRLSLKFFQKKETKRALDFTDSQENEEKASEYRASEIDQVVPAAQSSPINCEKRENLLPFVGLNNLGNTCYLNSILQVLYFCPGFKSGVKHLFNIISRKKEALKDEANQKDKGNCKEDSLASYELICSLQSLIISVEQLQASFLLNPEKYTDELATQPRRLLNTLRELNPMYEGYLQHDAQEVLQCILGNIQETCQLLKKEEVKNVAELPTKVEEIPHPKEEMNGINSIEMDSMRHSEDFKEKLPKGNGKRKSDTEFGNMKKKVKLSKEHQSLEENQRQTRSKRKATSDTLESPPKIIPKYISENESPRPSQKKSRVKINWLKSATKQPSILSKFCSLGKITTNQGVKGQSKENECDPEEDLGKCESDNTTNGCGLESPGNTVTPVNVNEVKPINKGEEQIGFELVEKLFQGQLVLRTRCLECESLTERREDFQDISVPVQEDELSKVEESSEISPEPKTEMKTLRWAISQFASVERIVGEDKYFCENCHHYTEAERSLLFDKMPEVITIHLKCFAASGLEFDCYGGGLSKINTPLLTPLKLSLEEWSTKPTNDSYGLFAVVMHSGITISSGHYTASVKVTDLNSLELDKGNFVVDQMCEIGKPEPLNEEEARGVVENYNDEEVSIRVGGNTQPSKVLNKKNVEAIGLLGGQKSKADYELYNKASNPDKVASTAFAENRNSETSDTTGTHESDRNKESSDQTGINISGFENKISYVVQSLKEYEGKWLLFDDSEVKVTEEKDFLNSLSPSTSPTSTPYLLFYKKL
Sequence of Ubiquitin carboxyl-terminal hydrolase 1 (Homo sapiens) + WD repeat-containing protein 48 (Homo sapiens) (Q8TAF3 whole entry, looked up): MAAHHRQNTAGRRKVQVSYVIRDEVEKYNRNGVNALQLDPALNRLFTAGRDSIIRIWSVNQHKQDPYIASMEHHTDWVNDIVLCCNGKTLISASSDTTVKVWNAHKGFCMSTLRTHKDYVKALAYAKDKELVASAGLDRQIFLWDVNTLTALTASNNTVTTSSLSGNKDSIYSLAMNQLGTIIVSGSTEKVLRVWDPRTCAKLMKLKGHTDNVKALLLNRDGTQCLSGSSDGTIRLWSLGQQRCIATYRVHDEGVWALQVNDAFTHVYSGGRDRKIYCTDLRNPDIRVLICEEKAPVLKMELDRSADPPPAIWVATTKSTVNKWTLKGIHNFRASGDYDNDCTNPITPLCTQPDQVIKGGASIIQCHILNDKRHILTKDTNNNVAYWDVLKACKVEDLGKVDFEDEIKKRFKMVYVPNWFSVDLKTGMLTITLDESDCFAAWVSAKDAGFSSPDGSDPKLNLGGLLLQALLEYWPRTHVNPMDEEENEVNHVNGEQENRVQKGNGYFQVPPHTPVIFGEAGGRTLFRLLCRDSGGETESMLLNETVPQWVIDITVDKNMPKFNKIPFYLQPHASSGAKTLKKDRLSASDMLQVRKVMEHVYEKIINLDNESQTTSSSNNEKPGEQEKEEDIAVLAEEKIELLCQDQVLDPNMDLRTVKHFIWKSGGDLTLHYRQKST

This assay addresses Ubiquitin carboxyl-terminal hydrolase 1 (Homo sapiens) + WD repeat-containing protein 48 (Homo sapiens) (UniProt O94782+Q8TAF3). Kind of assay: Inhibitors of USP1/UAF1: SAR in USP1/UAF1 diubiquitin SDS-PAGE gel assay. The note with it: purified USP1/UAF1, K63 diubiquitin cleavage, at 11 µM, hits give high values. From the text:
Deubiquitinating enzymes (DUBs) are a class of enzymes that can cleave isopeptide bond formed between the C-terminal carboxylate of ubiquitin and a lysine side-chain amino group on the target protein. Among them, ubiquitin specific proteases (USPs) constitute the largest DUB family. Human USPs are emerging as promising targets for pharmacological intervention because of their connection to a number of human diseases, including prostate, colon and breast cancer (1, 2), pediatric acute lymphoblastic leukemia (3), and familial cylindromatosis (4). The advantage of inhibiting USPs lies in the potential specificity of therapeutic intervention that can lead to better efficacy and reduce nonspecific side effects. In a collaboration between the University of Delaware and the NIH Chemical Genomics Center, a high-throughput screen assay was developed to screen for USP1/UAF1 inhibitors (5). This assay is a orthogonal assay that tested for activity in a USP1/UAF1 diubiquitin SDS-PAGE gel assay. NIH Chemical Genomics Center [NCGC] […]
The inhibition assay contains 100 nM for USP1/UAF1, 2 microM K63 linked diubiquitin, and inhibitors at varied concentrations (0.08 microM - 114 microM). […] The intensity of the individual diubiquitin and monoubiquitin band was quantified using Quantity One 4.3.1 (Biorad, Hercules, CA). The percentage of the conversion was determined and used to calculate the reaction rate. […]
With `Cc1cnc(-c2ccccc2C(C)C)nc1NCc1ccc(-n2ccnn2)cc1`, the inhibition is 98.5% (active).

The values above are taken from PubChem BioAssay AID651621 (National Center for Advancing Translational Sciences (NCATS), 2012).
